Measured values from PubChem BioAssay (EPA / NIEHS).
Active and inactive are the calls of the source. How the source made its calls: active means hit-call score of the fitted dose curve at least 0.9, where 1 is the maximum; inactive means score below 0.9.

Tests used:
[1] = ATG_CRE_CIS: Attagene CIS-FACTORIAL HepG2 Assay for human cAMP Responsive Element (CRE) binding protein 3 (AID 2282926); conditions: HepG2 CRE cis-reporter, Attagene multiplexed mRNA; actives raise or lower the signal
In short: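 Cells carrying cis-regulated reporter constructs respond through their own endogenous factors. After 24 h treatment, RNA is reverse-transcribed, amplified, labelled and sized by capillary electrophoresis; up- and down-regulation are both scored against vehicle.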

[2] = biological target: CCAAT/enhancer-binding protein beta (Homo sapiens) (UniProt P17676); test: ATG_C_EBP_CIS: Attagene CIS-FACTORIAL HepG2 Assay for human CCAAT/Enhancer Binding Protein (C/EBP) beta (AID 2282927); conditions: HepG2 Attagene cis-factorial transcription factor reporter; actives raise or lower the signal
In short: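 Endogenous C/EBPb-driven reporter transcripts measured in transfected human HepG2 cells at 24 h via RT-PCR and capillary electrophoresis of labelled fragments. Activity fitted in both directions relative to DMSO baseline.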

Chain of CCAAT/enhancer-binding protein beta (Homo sapiens) (P17676 whole entry, looked up, the tested form may be a part): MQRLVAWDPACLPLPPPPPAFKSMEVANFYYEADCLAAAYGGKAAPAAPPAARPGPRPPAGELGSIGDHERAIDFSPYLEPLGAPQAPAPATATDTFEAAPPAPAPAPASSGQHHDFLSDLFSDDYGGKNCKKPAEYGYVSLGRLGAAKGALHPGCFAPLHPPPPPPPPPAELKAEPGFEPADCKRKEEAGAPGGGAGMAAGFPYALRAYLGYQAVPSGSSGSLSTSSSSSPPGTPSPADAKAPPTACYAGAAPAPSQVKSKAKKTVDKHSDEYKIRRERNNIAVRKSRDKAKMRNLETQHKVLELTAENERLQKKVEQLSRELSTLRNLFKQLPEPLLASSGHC

SMILES | AC50 [1] | AC50 [2] | outcome [1] | outcome [2]
CCOC(=O)CC(=O)CCl | 176 µM (active) | 183 µM (active) |  | 
OCC(c1ccc(Cl)cc1)c1ccc(Cl)cc1 |  |  | inactive | inactive
Cc1cc(Cl)ccc1OCCCC(=O)O |  |  | inactive | inactive
CCN(N=O)C(N)=O |  |  | inactive | inactive
O=C1C[C@@H]2OCC=C3CN4CC[C@]56c7ccccc7N1[C@H]5[C@H]2[C@H]3C[C@H]46 |  |  | inactive | inactive
Cc1ccc2nc3sc(=O)sc3nc2c1 | 6.6 µM (active) | 25 µM (active) |  | 
O=C(Cc1ccccc1)OCCc1ccccc1 |  |  | inactive | inactive
Cc1cc(C(C)(C)c2ccc(O)c(C)c2)ccc1O | 21.8 µM (active) |  |  | inactive
CCOP(=S)(OCC)OP(=S)(OCC)OCC |  |  | inactive | inactive
